From paper PMC4336329 (PLoS ONE, 2015) come the findings set out here.

About 14,000 (4.5%) of roughly 310,000 compounds showed an effect of 50% or more. Effects have a minus sign here. Only a selection was taken, and strong results are over-represented in it overall.
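Note: peak tail current of the secondary pulse compared with the same well before compound.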

human ether-à-go-go-related gene (hERG) potassium channel, sequence (Q12809 whole entry, looked up): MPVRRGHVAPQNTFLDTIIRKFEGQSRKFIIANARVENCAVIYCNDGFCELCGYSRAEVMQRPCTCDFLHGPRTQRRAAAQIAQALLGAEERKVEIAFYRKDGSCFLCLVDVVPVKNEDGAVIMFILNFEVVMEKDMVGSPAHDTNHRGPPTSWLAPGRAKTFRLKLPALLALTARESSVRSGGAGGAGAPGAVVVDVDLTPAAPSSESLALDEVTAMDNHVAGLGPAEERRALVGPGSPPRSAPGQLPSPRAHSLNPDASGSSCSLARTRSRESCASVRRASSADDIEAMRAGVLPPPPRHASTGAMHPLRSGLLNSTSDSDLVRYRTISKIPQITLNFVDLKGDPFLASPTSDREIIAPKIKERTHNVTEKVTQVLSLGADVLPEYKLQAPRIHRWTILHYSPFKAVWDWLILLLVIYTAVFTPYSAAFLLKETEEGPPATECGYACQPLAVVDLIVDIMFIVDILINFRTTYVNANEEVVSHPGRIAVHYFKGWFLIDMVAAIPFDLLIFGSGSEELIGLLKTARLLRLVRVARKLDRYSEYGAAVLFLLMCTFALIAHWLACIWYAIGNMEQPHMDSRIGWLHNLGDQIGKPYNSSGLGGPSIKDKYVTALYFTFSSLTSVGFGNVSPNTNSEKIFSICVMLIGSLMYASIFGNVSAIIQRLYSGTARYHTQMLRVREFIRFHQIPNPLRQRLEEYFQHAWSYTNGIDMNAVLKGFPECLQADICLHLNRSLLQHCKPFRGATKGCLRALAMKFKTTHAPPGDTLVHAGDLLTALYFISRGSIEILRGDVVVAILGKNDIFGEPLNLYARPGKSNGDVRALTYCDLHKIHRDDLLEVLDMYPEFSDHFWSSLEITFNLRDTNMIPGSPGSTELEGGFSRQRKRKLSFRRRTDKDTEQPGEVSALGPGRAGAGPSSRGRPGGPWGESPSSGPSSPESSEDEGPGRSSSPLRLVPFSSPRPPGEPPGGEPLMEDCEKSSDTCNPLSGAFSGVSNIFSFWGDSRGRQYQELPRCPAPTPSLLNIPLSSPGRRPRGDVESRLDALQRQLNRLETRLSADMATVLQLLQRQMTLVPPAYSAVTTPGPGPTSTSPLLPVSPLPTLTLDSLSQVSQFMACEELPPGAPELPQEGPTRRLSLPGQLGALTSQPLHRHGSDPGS

This assay addresses human ether-à-go-go-related gene (hERG) potassium channel (human, UniProt Q12809). Kind of assay: primary screen, population patch clamp on CHO cells stably expressing hERG; higher = less effect of the substance.
Consider `O=C(COc1ccc(Cl)cc1)N1CCN(S(=O)(=O)c2ccc(Cl)cc2)CC1`, for which the “hERG current change (%, negative = inhibition) at 10uM” value was -11.9%.
With `CN(C)c1ccc(C=C2C(=O)NC(=O)NC2=O)cc1[N+](=O)[O-]`, the “hERG current change (%, negative = inhibition) at 10uM” value is 30.8%.
As for `Cc1ccc(C(=O)N(Cc2nnc(-c3ccc(Cl)cc3)o2)C2CC2)o1`, the figure is -32.6%.
As for `CN(Cc1ccc(F)cc1)C(=O)c1cccc(S(=O)(=O)N2CCN(c3ccc(F)cc3)CC2)c1`, the figure is -34.6%; as for `Nc1c(NCc2ccccc2)c(=O)c1=O`, -6.37%; as for `CCC(=O)N(CCc1ccccc1C)Cc1cc2ccc(C)cc2[nH]c1=O`, 9.02%.
As for `O=C(O)C(=O)O.c1ccc(CNC23CC4CC(CC(C4)C2)C3)nc1`, the figure is 15.3%; as for `O=C(Nc1ccccc1)NC(Cc1ccc(O)cc1)C(=O)O` (centres unmarked), 17.4%.
For `O=C1c2ccccc2N2C(=O)c3ccccc3C2N1Cc1ccccc1` (centres unmarked), the “hERG current change (%, negative = inhibition) at 10uM” value is on record as -57.9%.
As for `O=C(c1cc(COc2ccc(F)cc2Cl)on1)N(Cc1ccncc1)CC1CCCO1` (centres unmarked), the figure is -60.7%; as for `COC(=O)[C@H]1[C@H]2C[C@@H]3c4[nH]c5cc(OC)ccc5c4CCN3C[C@H]2C[C@@H](OC(=O)c2cc(OC)c(OC)c(OC)c2)[C@@H]1OC`, -12.4%.
To `O=c1c2c3nc4ccccc4nc3n(CC3CCCO3)c2ncn1CCc1ccccc1` (centres unmarked) belongs -5.67%; to `FC(F)(F)c1ccc(C2[C@H]3CN(CC4CCCCC4)[C@H](c4ccccc4)C34CC2(c2cccnc2)C4)cc1` (some centres unmarked), 0.391%; to `Cc1nn(C)cc1C1C(C#N)=C(N)N(c2ccc(F)c([N+](=O)[O-])c2)C2=C1C(=O)CCC2` (centres unmarked), 11%.
For `CCOCCCNCC(O)c1ccccc1.O=C(O)C(=O)O` (centres unmarked), the “hERG current change (%, negative = inhibition) at 10uM” value was 3.55%.
Take `CSc1nc(-c2ccccc2)nn1S(=O)(=O)c1ccccc1`: the “hERG current change (%, negative = inhibition) at 10uM” value amounted to 7%.
As for `CC(=O)c1ccc(N2CCN(CC(O)COC(c3ccccc3)c3ccccc3C)CC2)cc1` (centres unmarked), the figure is -41%.
To `COc1ccc(C2(c3ccc(OC)cc3)NC(=O)N(CC(=O)Nc3ccc(OC)c(OC)c3)C2=O)cc1` belongs -2.49%; to `CCOc1ccccc1NC(=S)NCCc1ccccc1`, 4.14%.
Turning to `O=C(c1ccccc1)N1CCC(c2nc3c(nnn3Cc3ccco3)c(=O)[nH]2)CC1`, the “hERG current change (%, negative = inhibition) at 10uM” value is reported as -32.2%.
As for `CCN(CC)CC(=O)N1CCCC(C(=O)c2ccccc2OC)C1` (centres unmarked), the figure is -10.3%.
As to `COc1cccc(CN2CCC(n3nccc3NC(=O)C3CC3)CC2)c1`, the “hERG current change (%, negative = inhibition) at 10uM” value is reported as -44.7%.
As for `O=C1CCc2cc(S(=O)(=O)N3CCC(C(=O)NC4CCCCCCC4)CC3)ccc2N1`, the “hERG current change (%, negative = inhibition) at 10uM” value is listed as 10.8%.
In the case of `O=C(O)c1cccc(CSc2nc(-c3ccc(Cl)cc3)cc(C(F)(F)F)n2)c1`, the “hERG current change (%, negative = inhibition) at 10uM” value is -0.199%.
Turning to `CCn1c(C)nc2cc(C(=O)NNC(=S)Nc3ccc(F)cc3)ccc21`, the “hERG current change (%, negative = inhibition) at 10uM” value is on record as 15.9%.
Regarding `O=C(CCC(=O)N1CCN(c2ccc(O)cc2)CC1)c1ccc(Br)cc1`, the “hERG current change (%, negative = inhibition) at 10uM” value was -44.4%.
To `CCC1CCC2(CC1)NC(CO)(CO)CO2` (centres unmarked) belongs 8.52%.
As to `COc1ccc(CNC(=O)CN(C)Cc2ccc(C(C)(C)C)cc2)cc1.O=C(O)C(=O)O`, the “hERG current change (%, negative = inhibition) at 10uM” value came out at -4.44%.
Turning to `O=C1N=C(N2CCCCC2)S/C1=C\c1ccc(Cl)cc1`, the “hERG current change (%, negative = inhibition) at 10uM” value came out at 9.15%.
As for `Cc1cccc(CSCCNC(=O)c2ccc(N(C)S(=O)(=O)c3ccccc3)cc2)c1`, the figure is -4.05%.
Regarding `N=c1c(C(=O)NCc2ccc(F)cc2)cc2c(=O)n3ccccc3nc2n1Cc1cccnc1`, the “hERG current change (%, negative = inhibition) at 10uM” value is -76.2%.
Turning to `CCN1CCN(C(=O)c2cc3cc(F)ccc3[nH]2)CC1`, the “hERG current change (%, negative = inhibition) at 10uM” value is on record as -65%.
In the case of `CN1CCN(CC(=O)Nc2cc(S(=O)(=O)N3CCOCC3)ccc2Cl)CC1`, the “hERG current change (%, negative = inhibition) at 10uM” value is 4.13%.
`COc1ccc(NC(=O)CCCC2=NS(=O)(=O)c3ccccc3N2)cc1`: the “hERG current change (%, negative = inhibition) at 10uM” value is 17%.
With `Cc1cc(OC(C)C)c2c(-c3ccccc3)cc(=O)oc2c1`, the “hERG current change (%, negative = inhibition) at 10uM” value was 16.2%.
As for `CC(C)CCn1c(=O)c2ccccc2n2c(CCC(=O)NC3CCN(Cc4ccccc4)CC3)nnc12`, the figure is -49.6%; as for `CCN(C(=S)Nc1ccc(OC(F)F)cc1)C1CCCCC1`, -22.8%.
On to `CCCCNC(=O)C1Cc2cc(S(=O)(=O)N3CCCCC3)ccc2N1C(C)=O` (centres unmarked), for which the “hERG current change (%, negative = inhibition) at 10uM” value came to 17.4%.
Regarding `COc1ccccc1N1CCN(C(=O)c2sc3ncnc(N4CCN(c5ccccn5)CC4)c3c2C)CC1`, the “hERG current change (%, negative = inhibition) at 10uM” value is listed as -18.8%.
To `COC(=O)CCC(=O)N1CCCC(N2CCN(c3ccc(OC)cc3)CC2)C1` (centres unmarked) belongs -1.47%; to `CCCCCCCN1C2=NCCN2c2ccccc21.Cl`, -79.6%.
`COc1ccc(Cl)cc1NC(=O)CN1CCN(S(=O)(=O)N2CCCCC2)CC1`: the “hERG current change (%, negative = inhibition) at 10uM” value is -9.48%.
To `Cc1cc(=O)oc2c(C(=O)/C=C\c3cccs3)c(O)ccc12` belongs 11.1%; to `CC(C)n1c(C(F)(F)F)nc2cc(C(=O)N3CCOCC3)ccc21`, 16.3%; to `Cc1ccc2[nH]c(=O)c(CN(CC3CCCO3)C(=S)NCc3ccco3)cc2c1` (centres unmarked), -8.49%.
To `Cn1c(N)c(C(=O)COC(=O)c2ccc([N+](=O)[O-])o2)c(=O)n(C)c1=O` belongs -34.6%; to `COc1ccc(C)cc1Nc1n[n+](-c2ccccc2)c(-c2c(OC)ccc3ccccc23)s1.[Cl-]`, -53.8%.
Turning to `CS(=O)(=O)Nc1ccccc1C(=O)NCC1(N2CCCCC2)CCCCC1`, the “hERG current change (%, negative = inhibition) at 10uM” value was -8.32%.
Regarding `CC(=O)Nc1ccc(NC(=O)CSc2nnc(-c3ccco3)o2)cc1`, the “hERG current change (%, negative = inhibition) at 10uM” value is 7.81%.
For `O=C1N=C(N2CCN(c3ccccc3)CC2)S/C1=C\c1ccco1`, the “hERG current change (%, negative = inhibition) at 10uM” value is reported as -66.1%.
To `CC[n+]1c(/C=C/Nc2ccccc2)oc2ccccc21.[I-]` belongs -70.4%; to `COc1cc(OC)c2ccc(=O)oc2c1C(CC(=O)N1CCOCC1)c1ccc2c(c1)OCO2` (centres unmarked), -0.731%.
As for `Cc1ccccc1-c1ncc(CN2CCN(C3CCCC3)C(CCO)C2)cn1` (centres unmarked), the figure is -25.8%; as for `Cl.O=C(CN1CCC(NC(=O)c2ccccc2F)CC1)Nc1ccc2c(c1)OCCO2`, 6.04%; as for `Cc1ncsc1C(=O)N1N=C2/C(=C/c3ccccc3)CCCC2C1c1ccccc1` (centres unmarked), -0.298%.
Take `O=C(/C=C/c1ccccc1[N+](=O)[O-])NNC(=O)c1ccncc1`: the “hERG current change (%, negative = inhibition) at 10uM” value worked out at -7.86%.
Consider `CSCC[C@H](NC(=O)OC(C)(C)C)c1nnc(SCC(=O)Nc2ccc(C)cc2C)o1`, for which the “hERG current change (%, negative = inhibition) at 10uM” value is reported as -50.1%.
To `Cc1oc2c(C)c3oc(=O)c(CCC(=O)NCCCn4ccnc4)c(C)c3cc2c1C` belongs -35.9%; to `O=C(Cc1c(Cl)cccc1Cl)OCC(=O)N1CCN(C(=O)c2ccco2)CC1`, -14.9%; to `CCn1c(=O)c(C(=O)CN(C)Cc2cccc(OC)c2OC)c(N)n(Cc2ccccc2)c1=O`, -50.3%.
In the case of `CC(=O)Nc1ccc(S(=O)(=O)N2CCCC2C(=O)Nc2ccc(F)cc2)cc1` (centres unmarked), the “hERG current change (%, negative = inhibition) at 10uM” value was determined as 11.2%.
As for `COc1ccc(CNC(=O)[C@H](Cc2ccccc2)NC(=O)C2CCN(C(=O)[C@H](C)N)CC2)cc1`, the “hERG current change (%, negative = inhibition) at 10uM” value is given as -2.78%.
To `O=C(Nc1ccc(OC(F)F)cc1)Nc1cccc(C(F)(F)F)c1` belongs 6.56%; to `CCOc1ccc(C(=O)Nc2c(C(=O)N3CCC(N4CCCCC4)CC3)oc3ccccc23)cc1`, -83.2%; to `CCOC(=O)N1CCN(CC(O)COc2ccc(CC)cc2)CC1.Cl` (centres unmarked), -31.2%.
To `Cc1ccc(-c2nn(-c3ccccc3)cc2C(=O)N2CCN(C3CCS(=O)(=O)C3)CC2)cc1` (centres unmarked) belongs -68.8%; to `COc1cccc(/C=N/NC(=O)c2nnn(-c3nonc3N)c2C(C)C)c1`, 11.4%.
As for `CCOC(=O)C(CCCCCOc1ccccc1[N+](=O)[O-])C(=O)OCC`, the figure is -8.54%; as for `CCC(C)C(NC(=O)CCCNC(=O)CCC(=O)OC1O[C@H]2OC3(C)CC[C@H]4[C@H](C)CCC(C1C)C24OO3)C(=O)O` (some centres unmarked), 4.12%.
As to `Cc1ccccc1C(=O)Nc1c(C(=O)N(CCN(C)C)Cc2ccco2)oc2ccccc12`, the “hERG current change (%, negative = inhibition) at 10uM” value is reported as -79.7%.
To `CCN1CCN(C(=O)c2cc3cc(Cl)ccc3[nH]2)CC1` belongs -59.8%; to `c1ccc2nc3c(nc2c1)c1ccccc1n3CCN1CCOCC1`, -48.5%.
Regarding `O=C(CCCCCCN1C(=O)c2ccccc2C1=O)Nc1nccs1`, the “hERG current change (%, negative = inhibition) at 10uM” value is 12.2%.
For `Cc1ccccc1C(=O)NNC(=O)C1CC(=O)N(Cc2ccccc2)C1` (centres unmarked), the “hERG current change (%, negative = inhibition) at 10uM” value was found to be 2.19%.
To `CCN1CCC[C@H]1CNC(=O)c1c(OC)ccc(Br)c1OC.Cl` belongs -12.2%.
For `CCc1ccc(CN(C(=O)COc2c(C)cccc2C)C2CCS(=O)(=O)C2)cc1` (centres unmarked), the “hERG current change (%, negative = inhibition) at 10uM” value stood at -12.2%.
Consider `c1ccc(-c2cn(C[C@H]3CC[C@H](Cn4cc(-c5ccccn5)nn4)O3)nn2)nc1`, for which the “hERG current change (%, negative = inhibition) at 10uM” value is recorded as -9.3%.
As to `CCOc1ccc(CNC(=O)C(C)n2nc(C)c3c(C)n(-c4ccccc4)nc3c2=O)cc1` (centres unmarked), the “hERG current change (%, negative = inhibition) at 10uM” value was -16.1%.
With `CCOC(=O)CSCC(=O)N1N=C(c2cccs2)CC1c1ccc(F)cc1` (centres unmarked), the “hERG current change (%, negative = inhibition) at 10uM” value amounted to -34.1%.
For `CC(C)C(NC(=O)C1CCC(C(C)(C)C)CC1)C(=O)NCCc1ccc(S(N)(=O)=O)cc1` (centres unmarked), the “hERG current change (%, negative = inhibition) at 10uM” value is 14.1%.
As for `COc1ccc(N2CCN(C(=O)c3cccc(F)c3)CC2)c([N+](=O)[O-])c1`, the figure is -73.2%; as for `O=C(c1cccc(N2C(=O)c3ccccc3C2=O)c1)N1CCCC(C(F)(F)F)C1` (centres unmarked), -53.9%; as for `CCCCn1c(=N)n(CC(O)COc2ccc(C)cc2)c2ccccc21.Cl` (centres unmarked), -81.8%.
Take `Cc1cc(C)n(CCNC(=O)C2CCC(=O)N(Cc3ccc(Cl)cc3)C2)n1` (centres unmarked): the “hERG current change (%, negative = inhibition) at 10uM” value was 15.2%.
To `CN1C2CCC1CC(OC(=O)c1c[nH]c3ccccc13)C2.Cl` (centres unmarked) belongs -40.2%; to `O=C(NCCNC(=O)c1ccccn1)c1ccccc1`, 11.7%.
